PBM binding z-score data for 40 sequences are collected here from the supplement of paper PMC6555819.

This test concerns VDR:RXRa (NR concentration 270 nM, RXRa partner concentration 90 nM). The test can be described thus: PBM binding z-score (relative to random genomic background probes); higher = stronger binding; sequences stand for … in GC…GCGATTGACAGCGTAGAATGAAGG
The procedure: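 Protein-binding microarray (Agilent 4x180K custom design, double-stranded 60-nt probes: 5' GC cap, 34-nt variable region, 24-nt constant primer region; full probe sequence given). Purified or IVT nuclear receptor:RXRα heterodimers (3:1 NR:RXRα, mostly 270:90 nM) or homodimers were incubated for 1 h in PBS with 2% milk and no ligand, then detected with Alexa488 antibodies. Fluorescence from o1-orientation probes (~5 replicates averaged) was converted to z-scores against 500 random hg19 background probes. Variable regions are seed direct-repeat (DR0–DR5) sites, all their single-nucleotide variants and half-site ablations.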
The sequence TCTAGCTGGCCAGAGGGTCACTCAAGAGGTACGG gave a PBM binding z-score of 1.44.
Next, CCTACTGGGCCATTCAGCGGTCATTGATCATATG: -0.109; CCTACTGGGCCAAATGTCATTGATTCCAATGCTC: 0.0339.
Next, TGAATGAGGTTATAAGATCAGGGAGCGTTGCAAA: 0.606; AATACAGGGTCACTAGGCCAGAGTCGGTACGAAT: 4.03.
In the case of CCGAGTAGGTTACGGGGCATTCAGGCAACGGTGA, the PBM binding z-score came to 0.208.
In turn, ACTATTAGTTGACTTAGGGCAACCGGTACGACGC returned a PBM binding z-score of 1.16.
The value for TCATGTAGATCAGCAGGTTAAGAAAGCTGGCCAA was 0.442; that for AGAATGAGGTTATACGTAGAACAGGGAAGAAAGT was 1.26; that for TCTTGTAGATCAATCGAGGTTAAGAAAGTGCGCT was 1.75.
ACCATTAGTTGACTTAGGGCAACCGATACGACGC came in with a PBM binding z-score of 0.475.
Next, CCGACTGGGGCAAGGTAACCATAACGCACAGCCA: -0.466; ATACCAAGGTGATCGTAAGGTCGTTGATACTAAC: 2.74.
Next, TCTTGTAGATCAACAGGAGGTTATGAAAGATCGA: 0.761.
The value for ATCTCTAGGTAACAAGTACAGTGAAAGAGAGGAC was 0.429; that for CCGACTGGGGCAAAGGTTACCATCCTCAGTACGA was 1.37; that for GCTCAGAGGACAAGGTCAGAGCTTTGTCCGTAGA was 1.69.
For the sequence TCATATAGGTAAACAGCTGAAAGTCCGTAAGTTA, the PBM binding z-score amounted to 1.06.
For ATATGTAGGTTAGCTGGTGTCATTCAGACTAGGC, the PBM binding z-score came out at 1.4.
CCTTACTGGTCACTCCAGGTTATAGCATCGGAGT: the PBM binding z-score was found to be 0.952.
The value for AGAATGAGGATATTAAGATCAGGGAATTGCGGTC was -0.178.
The value for TGTCAAAGTTGAAAGGTAACGTAAGTATCCACAC was 0.996; that for GATACAGGGTCAAGGCCAGAGCACGCGTATTGAT was 4.21.
The value for ACAGACAGGTGAGTGAAGGTAACTCAACTGGACG was -0.232.
AGAATGAGGTTAAGATAAGGGAAACAGAATACAT returned a PBM binding z-score of 1.62.
Next, TCTGCTAGGTCAGTTGGTCAGCTTACGAGCTGCC: 0.0848.
The value for CCCAGCAGGCCAATCTGGGTCACTCAAGGCTTGA was 0.284.
Sequence GCGACTGGGGCAAAGCAGGTTACCAAAAGGTTGG showed a PBM binding z-score of 0.136.
Next, CCTTACGGGTCACTGACAGGTTATAGAATTTGGA: 3.69; CCGACTGGGGCAGAAAGGTTACTATACCATCCGG: 0.555.
The value for ACTAGCAGGCCAAGGGTCACTCACGATTAGTCCG was 2.69; that for CCGAATAGGTTATGGGGCATTCAGGCAACGGTGA was 0.258; that for ATCTCTACGTAAAGTTCAGTGAAAGATCGATAGA was 1.67.
The value for ATATGTAGGTTATCGGGTCAATCAGTTTGCGCAT was 5.29; that for CCGAGTAGGTTATGGAGCATTCAGGCAACGGTGA was -0.239; that for TGACCAAGGTGAAAGGTCGTTGATGCACGCCTTG was 2.96.
Turning to CCTAGCAGGCCAATCTGGGTCACTCATGGCTTGA, the PBM binding z-score came to 0.303.
Next, TTACCAAGGTGAAGGTCGATGATCCCTCTGTAGA: 0.54; TGAATGAGGTTATAAGATCAAGGAACGTTGCAAA: 1.1; TCAGACAGGTGAAGGTAACTCACGTACGCAGTCG: 0.473.
